Measurements published in PubChem BioAssay AID411 (National Center for Advancing Translational Sciences (NCATS), 2006).
The campaign covered roughly 72,000 compounds. About 1,600 (2.2%) were called active. A call without a number means that no potency is given here. Many of the other results were omitted from the sample, so actives are more common in it than they were. Unmarked numbers belong to inactive results. Calls come from the whole dose curve; as a rule, active = well fitted inhibition curve with a large enough effect; inconclusive = small, poorly fitted or top-dose-only effect; inactive = flat fitted curve, though single readings scatter.

Target: Luciferin 4-monooxygenase (Photinus pyralis) (UniProt P08659)
Test: qHTS Assay for Inhibitors of Firefly Luciferase; note: nearly all actives have a fitted effect of over 40% in size
Conditions: purified firefly luciferase, luminescence, 8 min; series mostly up to 57.1 µM
Outline: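 Here, luciferase activity is measured as luminescence following an 8 min room-temperature reaction at 10 uM ATP, pH 7.2. Every library sample is titrated.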
Potency is the fitted concentration of half-maximal effect.

Luciferin 4-monooxygenase (Photinus pyralis), sequence (P08659 whole entry, looked up): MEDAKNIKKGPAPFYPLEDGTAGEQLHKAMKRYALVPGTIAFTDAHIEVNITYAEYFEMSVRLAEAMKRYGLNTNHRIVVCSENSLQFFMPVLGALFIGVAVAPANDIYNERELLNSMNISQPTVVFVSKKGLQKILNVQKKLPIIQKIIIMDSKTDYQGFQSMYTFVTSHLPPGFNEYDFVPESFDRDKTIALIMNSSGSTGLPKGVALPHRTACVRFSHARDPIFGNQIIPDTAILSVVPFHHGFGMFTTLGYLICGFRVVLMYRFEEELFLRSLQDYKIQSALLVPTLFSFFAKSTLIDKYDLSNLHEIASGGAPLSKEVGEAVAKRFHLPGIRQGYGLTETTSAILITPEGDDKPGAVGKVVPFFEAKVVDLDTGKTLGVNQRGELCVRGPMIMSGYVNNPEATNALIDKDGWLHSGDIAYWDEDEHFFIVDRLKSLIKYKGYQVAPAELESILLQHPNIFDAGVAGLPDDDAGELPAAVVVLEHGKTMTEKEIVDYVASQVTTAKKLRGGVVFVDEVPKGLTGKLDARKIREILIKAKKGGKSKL

| SMILES | Potency | activity change, negative = inhibition |
| --- | --- | --- |
| COC(=O)C1C(=O)c2c([nH]c(C(=O)OCCSC)c2C)CC1C (stereo not given) | 7.94 µM (active) | – |
| N#Cc1c2c(c(-c3ccccc3)[nH]c1=O)CCCC2 | inactive | – |
| O=C(c1ccc([N+](=O)[O-])cc1)[C@@H](Br)[C@@H](Br)c1ccnc2ccccc12 | – | -0.655% [at 11.4 µM] |
| O=C1CCC(C(=O)Nc2ccc(OC(F)F)cc2)N1 (stereo not given) | inactive | – |
| O=C(CCN1C(=O)c2ccncc2C1=O)Nc1ccc2c(c1)OCCO2 | inactive | – |
| Cc1ccc(S(=O)(=O)NCc2cn3ccsc3n2)c(C)c1 | inactive | – |
| Cc1ccc(C(=O)CSc2nc3ccccc3c(=O)n2N)o1 | inactive | – |
| CCOC(=O)Cc1csc(NC(=O)CSc2nc(C)cc(=O)[nH]2)n1 | inactive | – |
| CNC(=O)NCCN1CCCC1=O | inactive | – |
| CCOC(=O)c1cc(NC(=O)c2cccnc2)cc(C(=O)OCC)c1 | inactive | – |
| OCCCN1c2ccccc2Nc2nnc(-c3ccccc3)cc21 | 3.98 µM (active) | – |
| O=c1oc2cc(O)ccc2cc1-c1ccc(F)cc1 | inactive | – |
| CCOc1ccc(C(C)C)cc1S(=O)(=O)n1nc(C)cc1C | inactive | – |
| CCOC(=O)N1CCC(NC(=O)c2cnn3ccccc23)CC1 | inactive | – |
| CCOC(=O)CSc1nnc(-c2ccncc2)o1 | inactive | – |
| CCOc1ccc(C(=O)Nc2ccncc2)cc1 | inactive | – |
| CCCOC(=O)c1[nH]c2c(c1C)C(=O)CC(c1cc(OC)c(OC)c(OC)c1)C2 (stereo not given) | inactive | – |
| Cc1ccc(OCC(=O)Nc2ccc(-c3nc4ncccc4o3)cc2)cc1 | inactive | – |

| SMILES | Potency | activity change, negative = inhibition |
| --- | --- | --- |
| CCOC(=O)CCc1c(C)c(C#N)c2[nH]c3ccccc3n2c1=O | inactive | – |
| COc1ccc(-c2cc3n(n2)CCc2nc4ccccc4n2-3)cc1 | inactive | – |
| COC(=O)c1ccc(NCC(=O)c2ccccc2)cc1 | 7.94 µM (active) | – |
| O=S(=O)(Nc1ccccn1)c1ccc(Oc2ccccc2)cc1 | inactive | – |
| CC(=O)N1CCC2(CCCN(Cc3ccc(C#N)cc3)C2)CC1 | – | 0.0675% [at 11.4 µM] |
| COc1ccc(NC(=O)c2c(C)oc3c2CCCC3)cc1 | inactive | – |
| O=C(NCc1ccco1)c1sc2cccc(F)c2c1Cl | inactive | – |
| Cc1cc2nc(-c3ccc(NC(=O)c4cccnc4)cc3)oc2cc1C | 12.6 µM (active) | – |
| O=C(c1ccc(F)cc1)C1CCN(CCCCc2ccccc2)CC1 | inactive | – |
| Cc1cc(C)c2c(c1)cc(C)c1nnc(SCC(=O)Nc3cc(C)on3)n12 | inactive | – |
| O=C(c1ccc2c(c1)OCCO2)C1CCN(S(=O)(=O)c2cccc(F)c2)CC1 | inactive | – |
| COc1cccc(OCC(=O)Nc2ccccc2C(N)=O)c1 | 6.31 µM (active) | – |
| NS(=O)(=O)c1cc(Cl)c(Cl)c(S(N)(=O)=O)c1 | inactive | – |
| Cc1nc(-c2ccc(NC(=O)c3cccs3)cc2)cs1 | 1.26 µM (active) | – |
| COc1ccc(N(C(=O)c2cccnc2)S(=O)(=O)c2ccc3c(c2)n(C)c(=O)n3C)cc1 | inactive | – |
| COc1ccc(OC)c([C@H](O)CNC(=O)CN)c1 | inactive | – |
| CCCCc1cc(=O)oc2cc(C)cc(OCc3nn[nH]n3)c12 | inactive | – |
